Screen size: about 21,000 compounds; about 110 (0.52%) were called active.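 Rule for the calls: active = most replicate scores above 10, or exactly half above 10 with mean activity above 10; inconclusive = mean activity below 10 while half the replicates exceed 10; inactive = most replicate scores below 10.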 The full list was thinned out, with actives kept by preference.
Test: caspase activation in A1-primed MEFs – cell-based, CaspaseGlo luminescence, A1 inhibitor project, primary screen (AID 2241);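 note: effector caspase 3 and 7 activity cleaving a DEVD luciferin substrate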
Conditions: MEF A1-2A-BIM cells, caspase-Glo luminescence, 3 h; hits give high values; percent of clofoctol signal, DMSO as zero; concentration not given here

SMILES	caspase activation
C=CCn1c(SCc2nnc(SCC(=O)c3ccc(Cl)cc3)o2)nnc1-c1ccccc1	0.865% (inactive)
Nc1c(C(=O)N2CCCCC2)sc2nc3c(cc12)CCC3	-1.2% (inactive)
CC1CCC(NC(=O)Cn2ncn3c(cc4sccc43)c2=O)CC1 (stereo not drawn)	-0.216% (inactive)
Cc1nc(C2COc3ccccc3O2)ncc1S(=O)(=O)c1ccc(Cl)cc1 (stereo not drawn)	-0.851% (inactive)
O=C1c2ccccc2C(=O)C1c1cc(=O)[nH]c2c1ccc1ccccc12	-0.299% (inactive)
Cc1cccc(NC(=O)c2ccc(C)c(S(=O)(=O)N3CCCC3)c2)c1	-5.91% (inactive)
COc1ccc(-c2nn(C)c3ccccc23)cc1	-6.81% (inactive)
O=C(Nc1nccs1)C1CCCN(C(=O)c2cnn(-c3ccccc3)c2-n2cccc2)C1 (stereo not drawn)	0.381% (inactive)
CCOC(=O)c1cc(-c2ccnn2S(=O)(=O)c2ccc(C)cc2)on1	-0.165% (inactive)
O=S(=O)(NCc1ccc(-c2cccs2)cc1)c1cccs1	0.285% (inactive)
COc1ccc(NC(=O)Nc2ccc3c(c2)C(=O)N([C@@H](C)CO)C[C@H](C)[C@@H](CN(C)C(=O)NC2CCCCC2)O3)cc1	-0.437% (inactive)
O=C(/C=C/c1ccccc1)NCCCCNCCCNC(=O)/C=C/c1ccccc1	-0.0105% (inactive)
C[C@H]1CN([C@@H](C)CO)C(=O)c2cc(NC(=O)CCC(F)(F)F)ccc2O[C@H]1CN(C)Cc1ccc(C(=O)O)cc1	0.236% (inactive)
COc1ccc(CN(C)C[C@@H]2Oc3ccc(NC(=O)Nc4cccc5ccccc45)cc3C(=O)N([C@H](C)CO)C[C@H]2C)cc1	-0.083% (inactive)
Cc1noc(C)c1NC(=O)Nc1ccc2c(c1)C(=O)N([C@@H](C)CO)C[C@@H](C)[C@H](CN(C)Cc1ccc(C(F)(F)F)cc1)O2	-0.666% (inactive)
CC1CCN(S(=O)(=O)c2ccc3nc(-c4ccccn4)cc(C(=O)NC4CCCC4)c3c2)CC1	-1.16% (inactive)
CCC(C)NC(=O)Nc1ccc(C)c(Cl)c1 (stereo not drawn)	-1.99% (inactive)
C[C@@H]1CN([C@H](C)CO)C(=O)c2cc(NC(=O)Cc3ccccc3)ccc2O[C@H]1CN(C)S(=O)(=O)c1cn(C)cn1	0.269% (inactive)
C[C@@H]1CN([C@H](C)CO)C(=O)c2cc(N(C)C)ccc2O[C@@H]1CN(C)S(C)(=O)=O	1.19% (inactive)
CC1=CCC(C(=O)O)(C(=O)NCc2ccccc2)C(c2ccc(Br)cc2)C1 (stereo not drawn)	0.252% (inactive)
CCCCn1c2ccccc2c2nc3ccccc3nc21	-1.06% (inactive)
C[C@@H]1CN([C@H](C)CO)C(=O)c2cc(NC(=O)NC3CCCCC3)ccc2O[C@H]1CN(C)S(C)(=O)=O	0.129% (inactive)
C[C@H]1CN([C@@H](C)CO)C(=O)c2cc(NS(=O)(=O)c3ccc(F)cc3)ccc2O[C@H]1CN(C)CC1CC1	1.58% (inactive)

From PubChem BioAssay AID2241 (Broad Institute, 2010)
